Measured values taken from PubChem BioAssay (Tox21).
Records with an inconclusive call do not appear. Calls of active or inactive are those of the source. Unless noted, the call rests on the fitted dose curve; in most records, active means well fitted curve in the direction sought with a large enough effect in the repeat runs; inconclusive means weak or mixed curves; inactive means no such curve, though single readings can be large; an effect the other way counts as inactive or inconclusive.

Assays:
[1] = biological target: Thyrotropin receptor (Homo sapiens) (UniProt P16473); assay: qHTS assay to identify small molecule antagonists of the thyroid stimulating hormone receptor (TSHR) signaling pathway (AID 1259385; calls by dose curve; further: nearly all actives have a fitted effect of over 20% in size)
Method in brief: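 TSHR-HEK293 cells (800/well) plated 18 h, then compounds with Ro20-1724 and TSH at 1.5 ng/mL final, 30 min at room temperature. cAMP quantified by HTRF (cAMP-d2/anti-cAMP-cryptate, 1 h); 15 concentrations in triplicate.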

[2] = qHTS assay to identify small molecule agonists of the estrogen receptor alpha (ER-alpha) signaling pathway in the presence of an antagonist - cell viability counter screen (AID 1259386);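 further: series mostly up to about 92 µM; cells exposed to compounds for 22 h at 37 °C before the viability read; nearly all actives have a fitted effect of over 30% in size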
Method in brief: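 Steps: 5-day stripped-FBS culture; seed and incubate 24hr; add ICI-182,780 (10.0nM final); pin 15-point compound titration; incubate 22hr at 37C; add CellTiter-Fluor at 21hr; read fluorescence.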

[3] = biological target: Progesterone receptor (Homo sapiens) (UniProt P06401); assay: qHTS assay to identify small molecule agonists of the progesterone receptor (PR) signaling pathway (AID 1346784; calls by dose curve; further: nearly all actives have a fitted effect of over 30% in size; further: potency means the concentration at half of the fitted maximal effect)
Method in brief: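 PR-UAS-bla HEK 293T cells carrying a UAS-driven beta-lactamase reporter were seeded in medium with 2% charcoal-stripped FBS, preincubated 6 hr at 37C, then exposed to compounds in DMSO for 16 hr; agonism was read by LiveBLAzer B/G FRET fluorescence.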

[4] = biological target: Progesterone receptor (Homo sapiens) (UniProt P06401); assay: qHTS assay to identify small molecule antagonists of the progesterone receptor (PR) signaling pathway (AID 1346795; active means well fitted inhibition curve with a large enough effect in the signal ratio in the repeat runs, not every such curve was filed as active; the % refers to the signal ratio; further: potency means the concentration at half of the fitted maximal effect)
Method in brief: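 PR-UAS-bla HEK293T cells carrying a UAS-driven beta-lactamase reporter were plated in medium with 2% charcoal-stripped FBS and rested 6 hr at 37C. Compounds were added with 1 nM R5020 (final) for 16 hr, then FRET substrate loaded 2 hr at room temperature.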

[5] = qHTS assay to identify small molecule antagonists of the TGF-beta/Smad signaling pathway - cell viability counter screen (AID 1346824); further: nearly all actives have a fitted effect of over 50% in size
Method in brief: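 SBE-bla HEK 293T cells, incubated overnight, then compound plus 0.25 ng/mL TGF-beta1 (stock added) for 5 hr at 37 C. Viability was read in the same wells by CellTiter-Glo luminescence after 30 min at room temperature.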

[6] = qHTS assay to identify small molecule agonists of the TGF-beta/Smad signaling pathway - cell viability counter screen (AID 1346829); further: top concentration of the series differs between compounds; nearly all actives have a fitted effect of over 45% in size
Method in brief: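 Cytotoxicity counter screen: CellTiter-Glo luminescence (30 min, room temperature) measured in the SBE-bla HEK 293T reporter wells after 5 hr compound treatment at 37 C and the 2 hr substrate step.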

[7] = qHTS assay to identify small molecule agonists of the TGF-beta/Smad signaling pathway (AID 1346859; active means well fitted activation curve with a large enough effect in the signal ratio in the repeat runs, not every such curve was filed as active; the % refers to the signal ratio; further: series mostly up to about 77 µM)
Method in brief: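 HEK 293T cells stably carrying a beta-lactamase reporter driven by the Smad binding element were seeded overnight, exposed to DMSO-dissolved compounds for 5 hr at 37 C, 5% CO2, then loaded with FRET substrate for 2 hr at room temperature.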

[8] = biological target: Thyrotropin-releasing hormone receptor (Homo sapiens) (UniProt P34981); assay: qHTS assay to identify small molecule antagonists of the thyrotropin-releasing hormone receptor (TRHR) signaling pathway (AID 1346877; active means well fitted inhibition curve with a large enough effect in the repeat runs, not every such curve was filed as active; further: series mostly up to about 51 µM)
Method in brief: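 Human TRHR in HEK293 cells; inhibition of the intracellular calcium rise triggered by 1 nM TRH was followed by fluorescence over 3 min. Compounds were run at 15 concentrations, three replicates each.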

[9] = biological target: Thyrotropin-releasing hormone receptor (Homo sapiens) (UniProt P34981); assay: qHTS assay to identify small molecule agonists of the thyrotropin-releasing hormone receptor (TRHR) signaling pathway (AID 1346891; calls by dose curve; further: series mostly up to about 58 µM)
Method in brief: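 TRHR-expressing HEK293 cells were plated 18 h at 37 °C/5% CO2, loaded with calcium dye 2 h at 37 °C, then given compound in DMSO; fluorescence was read kinetically for 3 min at 1 s intervals.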

[10] = Human pregnane X receptor (PXR) small molecule agonists, qHTS cell viability counter screen (AID 1346977); further: nearly all actives have a fitted effect of over 50% in size
Method in brief: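 PXR-Luc HepG2 cells in medium with 5% charcoal-stripped FBS were pre-incubated 5hr, then exposed to compounds for 24hr at 37C. Viability was read in the same wells by CellTiter-Fluor fluorescence, reagent added after 23hr with a 1hr incubation.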

[11] = Caspase-3/7 induction in HepG2 cells by small molecules, qHTS assay (AID 1346978); further: nearly all actives have a fitted effect of over 15% in size
Method in brief: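 Wild-type HepG2 cells, 2,000/well, settled 5 hr at 37 C and 5% CO2, then compound-treated for 17 hr; caspase-3/7 activity read by luminescent Caspase-Glo 3/7 after 30 min at room temperature.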

[12] = Caspase-3/7 induction in HepG2 cells by small molecules, qHTS cell viability counter screen (AID 1346981); further: series mostly up to about 92 µM; nearly all actives have a fitted effect of over 30% in size
Method in brief: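 The parent HepG2 line is plated at 2,000 cells per well and rested 5 hr before compound pinning from DMSO stocks. Following a 16-hr treatment at 37 C, a fluorogenic live-cell substrate (CellTiter-Fluor) reports viability after 1 hr.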

[13] = biological target: Nuclear receptor subfamily 1 group I member 2 (Homo sapiens) (UniProt O75469); assay: Human pregnane X receptor (PXR) small molecule agonists, qHTS assay (AID 1346982); further: nearly all actives have a fitted effect of over 35% in size; further: potency means the concentration at half of the fitted maximal effect
Method in brief: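 After plating in 5% charcoal-stripped FBS and a 5 hr rest, PXR-Luc HepG2 cells received compounds in DMSO. Following 24 hr at 37 C, ONE-Glo was added and light output read.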

[14] = biological target: Nuclear receptor subfamily 1 group I member 2 (Rattus norvegicus) (UniProt Q9R1A7); assay: Rat pregnane X receptor (rPXR) activation by small molecules, qHTS assay (AID 1346983); details: rPXR luciferase reporter cells, One-Glo luminescence, 24 h; stronger effect = higher value; further: nearly all actives have a fitted effect of over 20% in size
Method in brief: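 Cell-based rPXR activation assay: rPXR cells, 2,000 per well, rested 5hr at 37 C, then exposed to compounds in DMSO for 24 hr at 37 C. Luciferase activity read by One-Glo luminescence after 30 min at room temperature.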

[15] = biological target: Nuclear receptor subfamily 1 group I member 2 (Homo sapiens) (UniProt O75469); assay: CYP3A4 induction through human pregnane X receptor (PXR) by small molecules, qHTS assay (AID 1346984); further: nearly all actives have a fitted effect of over 40% in size
Method in brief: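 Human PXR activation is tracked via CYP3A4 promoter-luciferase in DPX-2 (HepG2) cells. Compounds treat cells for 24hr at 37C, and luminescence is read after One-Glo.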

[16] = qHTS assay to identify small molecule antagonists of the progesterone receptor (PR) signaling pathway - cell viability counter screen (AID 1346798); further: series mostly up to about 92 µM; nearly all actives have a fitted effect of over 50% in size
Method in brief: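 PR-UAS-bla HEK293T cells in medium with 2% charcoal-stripped FBS were treated with compounds plus R5020 for 16 hr at 37C. Cell viability was then read by CellTiter-Glo luminescence after 30 min at room temperature in the same wells.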

[17] = qHTS assay to identify small molecule agonists of the progesterone receptor (PR) signaling pathway - cell viability counter screen (AID 1346799; calls by dose curve; further: nearly all actives have a fitted effect of over 45% in size)
Method in brief: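 PR-UAS-bla HEK293T cells, 3,000 per well in medium with 2% charcoal-stripped FBS, were preincubated 6 hr at 37C, then exposed to compounds for 16 hr; viability was read as CellTiter-Glo luminescence after 30 min at room temperature.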

[18] = Caspase-3/7 induction in CHO-K1 cells by small molecules, qHTS assay (AID 1346980); further: nearly all actives have a fitted effect of over 15% in size
Method in brief: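 Wild-type CHO-K1 cells exposed to compounds for 17hr at 37 C, 5% CO2. Caspase-3/7 activity then measured by Caspase-Glo 3/7 luminescence after 30min at room temperature.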

[19] = Caspase-3/7 induction in CHO-K1 cells by small molecules, qHTS cell viability counter screen (AID 1346979); further: nearly all actives have a fitted effect of over 35% in size
Method in brief: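 Wild-type CHO-K1 cells were seeded at 1,500 per well, rested 5hr at 37 C, then exposed to compounds in DMSO. After 16hr, CellTiter-Fluor reagent was added and fluorescence read 1hr later as the viability measure.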

[20] = biological target: Nuclear receptor subfamily 1 group I member 2 (Homo sapiens) (UniProt O75469); assay: Human pregnane X receptor (PXR) activation by small molecules, qHTS assay (AID 1346985); further: nearly all actives have a fitted effect of over 40% in size
Method in brief: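 DPX-2 cells (HepG2 co-transfected with a PXR response element and a CYP3A4-promoter luciferase construct) were seeded at 2,000 per well, rested 5 hr at 37C, then exposed to DMSO-dissolved compounds for 24 hr. Activation was read as luciferase luminescence.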
On the % scale 0 is the no-effect control and ±100 the full control effect.

Thyrotropin receptor (Homo sapiens), sequence (P16473 whole entry, looked up): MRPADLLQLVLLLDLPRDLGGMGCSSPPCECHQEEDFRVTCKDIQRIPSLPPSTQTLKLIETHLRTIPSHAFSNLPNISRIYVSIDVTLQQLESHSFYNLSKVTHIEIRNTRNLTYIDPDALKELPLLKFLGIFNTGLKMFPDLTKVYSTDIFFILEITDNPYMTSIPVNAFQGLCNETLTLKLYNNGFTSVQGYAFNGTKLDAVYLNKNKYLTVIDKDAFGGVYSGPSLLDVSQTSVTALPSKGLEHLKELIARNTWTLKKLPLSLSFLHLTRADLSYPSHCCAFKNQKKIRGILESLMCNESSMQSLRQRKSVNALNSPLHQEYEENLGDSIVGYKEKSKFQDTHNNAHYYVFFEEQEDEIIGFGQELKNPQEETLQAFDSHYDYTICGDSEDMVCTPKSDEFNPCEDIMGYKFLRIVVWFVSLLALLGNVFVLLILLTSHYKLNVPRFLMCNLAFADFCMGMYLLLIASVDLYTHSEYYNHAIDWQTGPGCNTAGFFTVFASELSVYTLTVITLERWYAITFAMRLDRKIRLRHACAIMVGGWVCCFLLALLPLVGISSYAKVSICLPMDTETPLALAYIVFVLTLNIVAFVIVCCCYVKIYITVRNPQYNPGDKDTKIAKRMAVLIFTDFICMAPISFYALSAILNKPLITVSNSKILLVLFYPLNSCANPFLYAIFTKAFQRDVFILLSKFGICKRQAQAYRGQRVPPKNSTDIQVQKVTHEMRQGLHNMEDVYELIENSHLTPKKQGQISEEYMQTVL
Nuclear receptor subfamily 1 group I member 2 (Homo sapiens), sequence (O75469 whole entry, looked up): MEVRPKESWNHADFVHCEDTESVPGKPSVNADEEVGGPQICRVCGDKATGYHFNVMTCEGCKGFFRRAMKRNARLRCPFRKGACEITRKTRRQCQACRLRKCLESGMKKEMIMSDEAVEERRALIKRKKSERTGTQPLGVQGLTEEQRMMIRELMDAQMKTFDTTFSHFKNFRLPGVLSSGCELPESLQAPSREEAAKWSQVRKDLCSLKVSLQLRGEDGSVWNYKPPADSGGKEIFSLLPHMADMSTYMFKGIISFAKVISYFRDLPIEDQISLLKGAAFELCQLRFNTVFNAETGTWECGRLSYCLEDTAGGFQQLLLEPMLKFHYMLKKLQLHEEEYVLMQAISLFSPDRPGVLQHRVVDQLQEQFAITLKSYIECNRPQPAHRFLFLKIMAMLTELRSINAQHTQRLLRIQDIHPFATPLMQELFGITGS
Progesterone receptor (Homo sapiens), sequence (P06401 whole entry, looked up): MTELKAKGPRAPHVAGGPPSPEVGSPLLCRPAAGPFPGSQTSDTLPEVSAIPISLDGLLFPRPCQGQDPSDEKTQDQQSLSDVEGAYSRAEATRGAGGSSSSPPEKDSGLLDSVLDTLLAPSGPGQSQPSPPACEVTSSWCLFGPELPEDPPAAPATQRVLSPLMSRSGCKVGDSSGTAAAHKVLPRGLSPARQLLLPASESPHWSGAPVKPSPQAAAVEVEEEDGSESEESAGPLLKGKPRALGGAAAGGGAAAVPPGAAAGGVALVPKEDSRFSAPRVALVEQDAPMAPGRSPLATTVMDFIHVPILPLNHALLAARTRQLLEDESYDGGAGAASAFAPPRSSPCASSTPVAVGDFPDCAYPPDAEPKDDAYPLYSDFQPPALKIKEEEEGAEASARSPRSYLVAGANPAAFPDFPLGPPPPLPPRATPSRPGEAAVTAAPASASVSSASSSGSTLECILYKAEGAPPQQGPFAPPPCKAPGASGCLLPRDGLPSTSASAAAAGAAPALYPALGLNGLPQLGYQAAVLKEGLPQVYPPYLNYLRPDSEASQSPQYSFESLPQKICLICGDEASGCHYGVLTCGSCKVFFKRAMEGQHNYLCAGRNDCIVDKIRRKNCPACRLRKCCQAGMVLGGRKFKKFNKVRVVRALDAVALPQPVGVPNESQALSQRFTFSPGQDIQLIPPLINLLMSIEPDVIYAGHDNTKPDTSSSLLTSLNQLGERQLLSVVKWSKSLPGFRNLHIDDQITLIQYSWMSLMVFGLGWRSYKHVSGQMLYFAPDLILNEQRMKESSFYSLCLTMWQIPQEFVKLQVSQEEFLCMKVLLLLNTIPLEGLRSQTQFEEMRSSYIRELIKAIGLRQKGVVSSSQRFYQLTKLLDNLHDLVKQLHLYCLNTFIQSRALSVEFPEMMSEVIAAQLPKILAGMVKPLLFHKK
Thyrotropin-releasing hormone receptor (Homo sapiens), sequence (P34981 whole entry, looked up): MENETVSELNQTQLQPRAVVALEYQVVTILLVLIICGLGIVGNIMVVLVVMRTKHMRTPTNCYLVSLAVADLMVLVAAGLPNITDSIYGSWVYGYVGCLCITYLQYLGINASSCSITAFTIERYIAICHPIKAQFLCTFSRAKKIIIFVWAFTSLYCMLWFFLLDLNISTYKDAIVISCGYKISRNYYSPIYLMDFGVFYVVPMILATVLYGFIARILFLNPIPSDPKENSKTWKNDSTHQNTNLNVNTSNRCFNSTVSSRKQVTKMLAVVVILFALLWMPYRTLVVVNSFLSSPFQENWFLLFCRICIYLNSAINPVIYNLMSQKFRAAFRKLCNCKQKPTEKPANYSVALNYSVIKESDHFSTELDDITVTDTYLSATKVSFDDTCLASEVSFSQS
Nuclear receptor subfamily 1 group I member 2 (Rattus norvegicus), sequence (Q9R1A7 whole entry, looked up): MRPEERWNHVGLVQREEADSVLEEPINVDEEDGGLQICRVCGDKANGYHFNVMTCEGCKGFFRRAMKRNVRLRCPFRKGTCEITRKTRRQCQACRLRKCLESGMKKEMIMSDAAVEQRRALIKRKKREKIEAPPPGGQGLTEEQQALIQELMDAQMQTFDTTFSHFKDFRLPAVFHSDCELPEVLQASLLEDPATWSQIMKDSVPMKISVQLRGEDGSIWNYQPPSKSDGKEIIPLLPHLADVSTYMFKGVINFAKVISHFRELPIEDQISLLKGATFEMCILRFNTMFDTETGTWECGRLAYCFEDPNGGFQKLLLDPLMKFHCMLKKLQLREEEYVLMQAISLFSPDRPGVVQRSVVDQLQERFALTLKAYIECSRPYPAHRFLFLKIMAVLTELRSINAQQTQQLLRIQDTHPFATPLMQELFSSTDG

C[C@]12C=CC(=O)C=C1CC[C@@H]1[C@@H]2CC[C@@]2(C)[C@H]1CC[C@]2(C)O
active: Potency [3] 3.35 µM
inactive: outcome [1] | Potency [2] | Potency [4] | outcome [5] | Potency [6] | outcome [7] | Potency [8] | outcome [9] | Potency [10] | outcome [11] | Potency [12] | Potency [13] | max activation [14] -4.23% | Potency [15]

CCCOc1nn(C(=O)NS(=O)(=O)c2ccccc2C(=O)OC)c(=O)n1C
inactive: outcome [1] | Potency [2] | Potency [3] | Potency [16] | Potency [17] | Potency [6] | outcome [7] | Potency [10] | outcome [11] | outcome [18] | Potency [12] | Potency [13]

Cc1cc(OC(=O)N(C)C)nn1C(=O)N(C)C
inactive: outcome [1] | Potency [2] | Potency [3] | Potency [16] | Potency [17] | outcome [5] | Potency [6] | outcome [7] | Potency [8] | outcome [9] | Potency [10] | outcome [11] | Potency [19] | outcome [18] | Potency [12] | Potency [13]

CCC(CC)(CNC(=O)CCCO)c1cccc(OC)c1
inactive: outcome [1] | Potency [2] | Potency [3] | Potency [16] | Potency [17] | outcome [5] | Potency [6] | outcome [7] | Potency [8] | outcome [9] | Potency [10] | outcome [11] | outcome [18] | Potency [12] | Potency [13]

O=C(Cl)OCc1ccccc1
inactive: outcome [1] | Potency [2] | Potency [3] | Potency [16] | Potency [17] | outcome [5] | Potency [6] | outcome [7] | Potency [8] | outcome [9] | Potency [10] | outcome [11] | Potency [19] | outcome [18] | Potency [12] | Potency [13]

Clc1ccc(C(Cl)(Cl)Cl)cn1
inactive: outcome [1] | Potency [2] | Potency [3] | Potency [4] | outcome [5] | Potency [6] | outcome [7] | Potency [8] | outcome [9] | Potency [10] | outcome [11] | outcome [18] | Potency [12] | Potency [13]

CCOC1Oc2ccc(OS(C)(=O)=O)cc2C1(C)C (stereo not drawn)
inactive: outcome [1] | Potency [2] | Potency [3] | outcome [5] | Potency [6] | outcome [7] | Potency [8] | outcome [9] | Potency [10] | outcome [11] | outcome [18] | Potency [12]
active: Potency [4] 30.4 µM | Potency [13] 21.5 µM

CCOP(=S)(OCC)Oc1ccc(Cl)cc1Cl
inactive: outcome [1] | Potency [2] | Potency [3] | Potency [16] | Potency [17] | outcome [5] | Potency [6] | outcome [7] | Potency [8] | outcome [9] | Potency [10] | outcome [11] | Potency [19] | outcome [18] | Potency [12] | Potency [13]

CCN1CCCC1CNC(=O)C(O)(c1ccccc1)c1ccccc1 (stereo not drawn)
inactive: outcome [1] | Potency [2] | Potency [3] | Potency [16] | Potency [17] | outcome [5] | Potency [6] | outcome [7] | Potency [10] | outcome [11] | Potency [19] | outcome [18] | Potency [12]

CC(=O)OCC1=C(C(=O)O)N2C(=O)[C@@H](N)[C@H]2SC1
inactive: activity change, negative = inhibition [1] 1.01% [at 19 µM] | activity change, negative = cytotoxicity [2] -2.84% [at 19 µM] | activation [3] 0.683% [at 19 µM] | activity change, negative = cytotoxicity [16] 2.66% [at 18.9 µM] | activity change, negative = cytotoxicity [17] 3.69% [at 19 µM] | viability change, negative = cytotoxic [5] -0.755% [at 15.8 µM] | activation [7] -1.32% [at 15.8 µM] | activity change, negative = cytotoxicity [10] 0.727% [at 19 µM] | caspase activation [11] 0.281% [at 19 µM] | activity change, negative = cytotoxicity [19] 0.401% [at 19 µM] | caspase-3/7 activation [18] 0.439% [at 19 µM] | activity change, negative = cytotoxicity [12] -1.33% [at 19 µM] | max activation [14] 4.87% | Potency [15] | Potency [20]

CCC(C)(C#N)N=NC(C)(C#N)CC (stereo not drawn)
inactive: outcome [1] | Potency [2] | Potency [3] | Potency [16] | Potency [17] | outcome [5] | Potency [6] | outcome [7] | Potency [8] | outcome [9] | Potency [10] | outcome [11] | Potency [19] | outcome [18] | Potency [12] | Potency [13]

Cl/C=C/CCl
inactive: outcome [1] | Potency [2] | Potency [3] | Potency [16] | Potency [17] | outcome [5] | Potency [6] | outcome [7] | Potency [10] | outcome [11] | outcome [18] | Potency [12] | Potency [13]

ClCCCCl
inactive: outcome [1] | Potency [2] | Potency [3] | Potency [16] | Potency [17] | outcome [5] | Potency [6] | outcome [7] | Potency [8] | outcome [9] | Potency [10] | outcome [11] | Potency [19] | Potency [12] | Potency [13]

CC(C)(N)Cc1ccccc1Cl
inactive: outcome [1] | Potency [2] | Potency [3] | Potency [4] | outcome [5] | Potency [6] | outcome [7] | Potency [8] | outcome [9] | Potency [10] | outcome [11] | Potency [12] | Potency [13]
